Compounds with a hit are over-represented: about 1.8% of the library has one in this group of screens.
Gli-Sufu block – Gli-Sufu pathway antagonists, primary screen, luciferase luminescence, Sufu-KO-LIGHT cells, uHTS. Sufu-KO-LIGHT fibroblasts, Gli luciferase reporter luminescence. inhibition, % at 5 µM. actives 0.74% (n = 340,000). AID 588413, 2011;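 active means inhibition above about 55%, limit read from the data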
Jurkat NFkB inh – inhibitors of induced NF-kB luciferase reporter, primary screen, TCR NF-kB activation inhibitor project, cell-based, luminescence, uHTS. Jurkat, PMA/ionomycin-induced NF-kB luciferase reporter. inhibition, % at 4 µM. actives 0.53% (n = 330,000). AID 435003, 2010; in the data active means inhibition above about 50%
Beta cell apopt – inhibitors of cytokine-induced beta cell apoptosis, primary screen, luminescence; AID 435005, 2010; INS-1E cytokine-induced death, ATP luminescence, 48 h; percent of positive-control rescue, neutral wells zero; actives 0.8% (n = 300,000); protection from apoptosis, % (concentration not given with the values);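 active means Every replicate reaches about 75%, or at least half do and their mean reaches it too, limit read from the data; inconclusive means At least half of replicates reach the limit but their mean does not; inactive means Under half of replicates reach the limit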;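 further: higher means more ATP so stronger rescue from cytokine killing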
697 NFkB inh – inhibitors of PMA/ionomycin-induced NF-kB reporter, 697 cells, primary screen, B-cell NF-kB inhibitor project, cell-based, luminescence, uHTS. inhibition, % at 4 µM. 697 B-cell NF-kB luciferase reporter, 16 h. actives 0.33% (n = 330,000); in the data active means inhibition above about 35%
A number is an active result; – = inactive; ? = inconclusive; · = no result shown.

SMILES	Gli-Sufu block	Jurkat NFkB inh	Beta cell apopt	697 NFkB inh
CCCNC(=O)c1ccc2c(=O)c(O)c(-c3ccc(Cl)c([N+](=O)[O-])c3)[nH]c2c1	–	–	78.5	–
CCCCOc1ccc(C(=O)NNC(=S)NC(=O)CC)cc1	–	·	79	·
O=C(Cc1ccccc1)NNC(=O)Nc1ccc(Cl)c(Cl)c1	–	–	–	–
Oc1ccc(CCNc2ncnc3ccc(Cl)cc23)cc1	61.0	–	107.4	–
c1cncc(C(c2nnnn2C2CCCC2)N2CCCC2)c1 (configuration not stated)	–	–	–	–
COc1ccc(-c2oc3ccccc3c(=O)c2OC(=O)c2ccc(C)cc2)cc1	–	–	–	–
O=c1cnnc(N/N=C/c2ccccn2)[nH]1	74.4	–	105.9	–
O=C(Cc1csc(Nc2nc(=S)[nH]c3ccccc23)n1)NCc1ccc(Cl)cc1	·	–	–	–
N#CCSc1nc2ccccc2c2nc3ccccc3n12	–	–	102.9	–
O=C(CCCN1C(=O)/C(=C\c2ccccc2)SC1=S)Nc1ccc(C(=O)O)cc1	–	–	–	–
CCc1ccc(S(=O)(=O)Nc2cc3c(cc2C)n(C)c(=O)n3C)cc1	65.2	–	–	–
Cc1ccc(/C(N)=N/OC(=O)c2cccc(Cn3cc(C(F)(F)F)ccc3=O)c2)cc1	–	–	99.0	–
Cc1ccccc1Nc1nc(N)nc(COC(=O)c2cccn2C)n1	–	–	–	–
O=C(Oc1cccc2cccnc12)c1cccc(N2C(=O)C3C4CCC(C4)C3C2=O)c1 (configuration not stated)	–	–	79.5	–
CCOC(=O)C(C)/C(C)=N\Nc1ccc([N+](=O)[O-])cc1[N+](=O)[O-] (configuration not stated)	–	–	–	–
O=C(NNC(=O)c1ccc(S(=O)(=O)N2CCCCC2)cc1)c1ccc(F)cc1	–	–	–	–
Oc1cccc2ccc(Nc3ccccn3)nc12	–	–	105.9	–
COc1cc(CNC(C)c2ccccc2)cc(Br)c1OCc1ccc(F)cc1 (configuration not stated)	–	–	113	–
Cc1ccccc1CSc1nnc([C@@H]2CCCN2)o1	–	–	–	–
Nc1nonc1-n1nnc(C(=O)N/N=C/c2cc(Br)ccc2O)c1CNc1ccccc1	–	–	97	–
COCCn1c(=O)[nH]c2cc(C(=O)NCCN3CCN(c4cccc(Cl)c4)CC3)ccc2c1=O	–	–	–	–
C(=N\Nc1nc2ccccc2[nH]1)/c1ccccn1	–	·	·	·
COCCCNCCCCSc1ccc(Cl)cc1	–	–	–	–
CCN1CCN(C(c2ccc(C(F)(F)F)cc2)c2ccc3cccnc3c2O)CC1 (configuration not stated)	–	–	86	–
CCCCC(CC)C(=O)Nc1ccc(S(=O)(=O)Nc2nccs2)cc1 (configuration not stated)	–	–	–	–
SMILES	Gli-Sufu block	Jurkat NFkB inh	Beta cell apopt	697 NFkB inh
Cc1ccc2ccc3cccnc3c2n1	–	·	86	·
O=[N+]([O-])c1cc(CN2CCN(c3ccccc3)CC2)c(O)c2ncccc12	80	–	95	–
COC(=O)c1ccc2c(c1)C(C)(C)C(/C=C/c1ccc(OC)c(OC)c1OC)=[N+]2C	–	–	107	–
COc1ccccc1/C=C1\SC(=S)N(Nc2nc(C)cc(C)n2)C1=O	–	–	–	–
CCCCCCSc1cc(-c2nc3ccc(C)cn3c2NCc2ccccc2)ccc1OC	–	–	117	–
O=C(Nc1nc(-c2cccs2)c(-c2cccs2)s1)C1(c2ccccc2)CC1	–	–	–	–
COc1ccc(N2CCN(C(=O)c3cccc(S(=O)(=O)N4CCc5ccccc54)c3)CC2)cc1	–	–	–	–
Cn1c(C(=O)N2CCN(c3nc4ccccc4s3)CC2)cc2sccc21	–	–	–	–
C[C@@]12C(=O)N(Cc3ccccc3)CC(=O)N1[C@H]1c3cc(Cl)ccc3OC[C@@H]1[C@@H]2c1ccccc1	–	–	–	–
COc1cc(OC)nc(-n2ncc(Br)c(Br)c2=O)n1	–	·	99.2	·
COc1ccc(S(=O)(=O)N(C(C)=O)c2ccc(OC(C)=O)c3ccccc23)cc1[N+](=O)[O-]	–	–	106.0	–
O=c1cc(-c2c(F)c(F)c(F)c(F)c2F)oc2c(F)c(F)c(F)c(F)c12	·	–	107	–
Cc1cc(Br)c(OCc2ccc(C(=O)N/N=C/c3ccc[nH]3)cc2)c(Br)c1	83	–	117	–
CN1CCN(C(c2ccc(C(F)(F)F)cc2)c2cc(Cl)c3cccnc3c2O)CC1 (configuration not stated)	·	–	100	–
N#C/C(=N\Nc1ccc(Cl)cc1)C(=O)c1ccccc1	–	–	99	–
O=C(NN=Cc1c(O)ccc2ccccc12)c1ccncc1	87	·	·	·
CCCCCc1ccc(OCCOCCn2c[n+](C)c3ccccc32)c(CCCCC)c1	87.3	·	·	·
Cc1ccc(Nc2nnc(SCc3cc(=O)n4cc(C)ccc4n3)s2)cc1	–	–	–	–
Cc1c(C(C)NC(=O)Nc2ccc(F)cc2F)cnn1C (configuration not stated)	–	–	–	–
C=CCC1(CC=C)CCCN1C(=O)c1cc(COc2ccc(C)nc2)on1	77.2	–	105.3	–
COc1cc(C(=O)NCC(=O)N/N=C/c2c(C)[nH]c3ccccc23)cc(OC)c1OC	–	–	–	–
C(=N\Nc1nncc2ccccc12)/c1ccccn1	–	–	97.9	–
O=C(/C=C\Nc1ccc2c(c1)OCO2)c1cccs1	–	–	–	–
Cc1cc(-n2c(SCC(=O)NCc3cccs3)nc3n[nH]c(C)c3c2=N)ccc1Cl	–	–	–	–
Cc1occc1C(=O)N/N=C/c1c(O)ccc2ccccc12	–	–	76	–
COc1ccc(Cl)cc1NC(=O)CN(C)C(=O)c1cc(C)oc1C	–	–	–	–
COc1ccc2oc(=O)c(-c3nnc(N)s3)cc2c1	–	–	–	–
COc1ccc(-c2nn(-c3ccccc3)cc2/C=N/O)cc1OC	–	–	–	–
CCOC(=O)/C(=C\c1cccnc1)C(=O)c1cc(C(C)=O)c(Nc2ccccc2)s1	60	–	105	–
COc1cccc(NC(=O)c2ccccc2F)c1	–	–	–	–
